Pf growth 96h – Primary qHTS for delayed death inhibitors of the malarial parasite plastid, 96 hour incubation | hit rate 6.9% among 320,000 | Potency, µM (doses to about 28.7 µM), inactives show top-dose activity change, negative = inhibition, usual class: inhibitors | P. falciparum luciferase reporter growth, 96 h; also: potency is read from the fitted curve at half-maximal effect; % is scaled to controls: 0 for no effect and ±100 for the full control effect
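Luminescence readout: decreased luciferase signal marks inhibited growth of reporter-expressing P. falciparum in infected red cells (2% hematocrit, 0.05% parasitemia final), exposed to compound two generations (96 h, 37 C, 5% CO2).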
Cycloheximide cs – Cycloheximide Counterscreen for Small Molecule Inhibitors of Shiga Toxin; cell reporter, cycloheximide protein synthesis inhibition counterscreen; max response, %; hit rate 12% among 300,000; AID 2314, 2010; in the data active = max response mostly above about 13%, no sharp cut-off; inactive = mostly below about 14%; also: read at 38.3 µM for the half of the compounds with a filed dose; 0% is about no effect
Shiga toxin inh – A qHTS for Small Molecule Inhibitors of Shiga Toxin; inhibition, % at 38.7 µM; Vero cells, Shiga toxin protein synthesis inhibition reporter; hit rate 9.2% among 290,000; in the data active = inhibition mostly above about 28%, no sharp cut-off; inactive = mostly below about 43%; also: 0% is about no effect
NS1 function inh – qHTS Assay for Inhibitors of Influenza NS1 Protein Function; Potency, µM (highest dose often 46.1 µM), for inactives: at the highest dose activity, positive = more growth; hit rate 0.4% among 270,000; AID 2326, 2010; calls by dose curve; also: potency is read from the fitted curve at half-maximal effect; actives are rising curves; nearly all actives have a fitted effect of over 50% in size
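Compounds were scored for reversing the slow growth caused by influenza A NS1 in S. cerevisiae, measured by optical density at 600 nm. Assay medium contained 2% galactose at pH 6.0; NS1-free yeast of the same strain were the positive control.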
Pf growth 48h – Primary qHTS for delayed death inhibitors of the malarial parasite plastid, 48 hour incubation | P. falciparum luciferase growth in erythrocytes, 48 h | Potency, µM (titrated, usually from 28.7 µM), for inactives: at the highest dose activity change, negative = inhibition, most hits filed as inhibitors | hit rate 5.9% among 310,000 | AID 504832, 2011; also: potency is read from the fitted curve at half-maximal effect; % is scaled to controls: 0 for no effect and ±100 for the full control effect
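A one-generation exposure of luciferase-tagged malaria parasites in RPMI 1640/Albumax erythrocyte culture, 37 C and 5% CO2. Inhibition is inferred from decreased luminescence after adding detection reagent.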
Numbers without * were called inactive; i = inactive; ? = inconclusive; . = no result given; + = active, no number; [ ] = dose if it differs, or a comment. Only some compounds are listed: those with a hit (about 21% of all), similar ones and a draw of the others. Unless noted, calls follow the shape of the dose curve; as a rule, active = well fitted inhibition curve with a large enough effect; inconclusive = small, poorly fitted or top-dose-only effect, or another doubt; inactive = no such curve, though single readings can be large or run the other way.

SMILES	Pf growth 96h	Cycloheximide cs	Shiga toxin inh	NS1 function inh	Pf growth 48h
N#CC(=C1CCCC1)c1nc(-c2cc3ccccc3oc2=O)cs1	245%	32*	51*	1%	40%
C[Si](C)(C)n1ccnc1	26%	-2	-3	22%	?
CCOC(=O)C1(Cc2cccc(OC)c2)CCN(Cc2cccc(OC)c2OC)CC1	?	-2	6	-4%	?
CCOC(=O)c1ccc(NC(=O)Nc2c(C)nn(C)c2C)cc1	12µM*	0	4	-14%	0%
N#CC(C(=O)Nc1ccccc1)=C1CCCCC1	25%	15*	16	15%	19%
O=C(Nc1nc2c(s1)C(=O)CCC2)c1ccccc1	?	43*	48	-62%	391%
Cc1ccc(CNc2cc(C(=O)O)ccc2Cl)s1	-21%	-2	-1	-100%	10%
COc1c(Cl)ccc(Cl)c1C(=O)NC(=S)N1CCOCC1	-43%[1.15 µM]	-2	0	7%	16%
CCCN(CC(=O)Nc1cccc(S(N)(=O)=O)c1)CC(=O)Nc1ccc(F)c(F)c1F	3%	-1	-1	12%	-1%
COc1ccc(N/N=C(\C#N)C(=N)N2CCOCC2)cc1	7%	29*	36	.	73%
Brc1cccc(CNc2nc3ccccc3n2CCN2CCCCC2)c1	12µM*	-1	-3	-1%	?
CCOC(=O)N1CCC(N2CCN(S(=O)(=O)c3ccc([N+](=O)[O-])cc3)CC2)CC1	?	-2	-7	-5%	2.1µM*
O=c1cc(NCCO)c2ccccc2o1	34%	-3	-2	?	.
Cc1ccc(C)c(N2CCN(CCCNC(=O)Cn3c(=O)c4cccn4c4cccnc43)CC2)c1	?	-3	-11	8%	?
COc1ccc(/C=C(\C#N)C(=O)Nc2cc(S(=O)(=O)N3CCCCC3)ccc2N2CCCCC2)cc1	8.3µM*	-2	-2	?	?
CCN1CCN(C(C)C(=O)Nc2c(C)n(C)n(-c3ccccc3)c2=O)CC1 (stereo unspecified)	?	17	-24	0%	-10%
COc1ccc(Cn2nnnc2C(c2cc3ccc(OC)cc3[nH]c2=O)N2CCC(C)CC2)cc1 (stereo unspecified)	9.3µM*	11	18	6%	.
Cc1ccc(CC(=O)N/N=C/c2ccc3c(c2)OCO3)cc1	-8%	26*	43*	.	60%
O=S(=O)(N1CCCCC1)n1c(Cc2ccccc2)nc2ccccc21	.	8	-3	-40%	12µM*
FC(F)(F)c1ccc(Oc2ccc3ccccc3c2Br)nc1	2.9µM*	4	2	-17%	?
Cc1cccc(C(=O)Oc2ccc(/C=N/NC(=O)c3ccccc3O)cc2)c1	0%	38*	+	-16%	?
CO/N=C/CC(=O)c1cnc(-c2ccc(Cl)cc2)s1	-2%	22*	73*	.	?
Cc1ccc(N/N=C2/CCCNC2=O)cc1	89%	11	40	2%	24%
COC(=O)c1sc(NC(=O)c2c(OC)cccc2OC)c(C#N)c1C	i	6	2	0%	43%
CC(=O)Nc1ccc(NC(=O)C2CCN(C(=O)c3cccs3)CC2)cc1	47%	-1	-8	1%	16%
SMILES	Pf growth 96h	Cycloheximide cs	Shiga toxin inh	NS1 function inh	Pf growth 48h
O=C(NC(=S)NCCN1CCOCC1)c1ccc(Cl)cc1Cl	?	3	2	2%	-1%
CCn1cc(C(=O)NCCc2ccccc2)c(=O)c2cc(S(=O)(=O)N(C)C)ccc21	13µM*	4	-6	2%	?
CCOCc1c(C(=O)OCC(=O)Nc2ccccc2C(N)=O)oc2ccccc12	-14%	.	.	.	?
CCCNC(=O)CSc1nc(-c2cccs2)cc(C(F)(F)F)n1	8.3µM*	-2	15	3%	-18%
CC(C)COC(=O)C1C2C=CC3(CN(C4CCCC4)C(=O)C13)O2 (stereo unspecified)	-38%	-5	13	0%	0%
COc1ccc(C(=O)Nc2cc3c(cc2Cl)OCCCO3)cc1	199%	45*	94*	-17%	.
Cc1cc(-c2ccccc2)nc2cc(C(=O)NCCCn3ccnc3)nn12	?	-1	-1	2%	-28%
Cc1cc(NC(=O)CSc2nnc(-c3cccc(Cl)c3)o2)no1	2.9µM*	1	-3	-3%	?

Source: PubChem BioAssay
